Results from PubChem BioAssay.
Active and inactive are the calls of the source.

Columns and labels:
[1] = binders of probe aFSTL3 on microarray, primary screen, stem cell growth factor project, biochemical, small-molecule microarray, fluorescence 635/667 (AID 1064); conditions: higher = more signal;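 further: measures binding of the biotinylated anti-FSTL3 antibody to printed compounds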
[2] = binders from COS7 lysate, DM2A8 probe, primary screen, torsin A project, cell lysate, small-molecule microarray, fluorescence 635/667 (AID 1065); conditions: higher = more signal, COS7 lysate expressing mutant human TOR1A
[3] = binders of probe aFGF2 on microarray, primary screen, stem cell growth factor project, biochemical, small-molecule microarray, fluorescence 635/667 (AID 1067); conditions: higher = more signal;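 further: measures binding of biotinylated aFGF2 protein to printed compounds on slides; z-score merges feature fluorescence and signal-to-noise across triplicate slides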
[4] = binders of probe aFGF10 on microarray, primary screen, stem cell growth factor project, biochemical, small-molecule microarray, fluorescence 635/667 (AID 1071); conditions: higher = more signal;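 further: score merges 667 nm spot intensity and signal to noise from triplicate slides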
[5] = molecular target: Neurogenic locus notch homolog protein 2 (Homo sapiens) (UniProt Q04721); assay: Notch2 binders on small-molecule microarrays, primary screen, biochemical, small-molecule microarray, 635 nm fluorescence, stem cell growth factors (AID 1073); conditions: Notch2 binding, higher = more signal
[6] = molecular target: Pro-neuregulin-1, membrane-bound isoform (Homo sapiens) (UniProt Q02297); assay: NRG1 binders on small-molecule microarrays, primary screen, psychiatric disease protein project, biochemical, small-molecule microarray, fluorescence 635/667 (AID 1075); conditions: NRG1 binding, 635 nm fluorescence, higher = more signal;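 further: score combines 667 nm spot fluorescence with signal to noise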
[7] = test system: Neuregulin-1 EGF-like domain; assay: binders of neuregulin-1 EGF-like domain, primary screen, biochemical, small-molecule microarray, 635 nm fluorescence (AID 1081); conditions: small-molecule microarray binding, higher = more signal;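 further: binding of the protein to compounds printed on small-molecule microarray slides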
[8] = FRG1 promoter luciferase signal modulators, primary screen, FRG1 inhibition for FSHD, cell-based, C2C12 myotubes, firefly/Renilla luciferase, luminescence (AID 1084); conditions: higher = more signal, called active from +8 up or from −8 down
[9] = binders of probe aFST on microarray, primary screen, stem cell growth factor project, biochemical, small-molecule microarray, fluorescence 635/667 (AID 1086); conditions: higher = more signal;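 further: score merges 667 nm fluorescence with signal-to-noise of each printed compound spot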
[10] = binders of probe aHhip on microarray, primary screen, stem cell growth factor project, biochemical, small-molecule microarray, fluorescence 635/667 (AID 1087); conditions: higher = more signal;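 further: score merges spot fluorescence at 667nm with spot signal to noise ratio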
[11] = test system: PRMT1 (protein arginine N-methyltransferase 1); assay: PRMT1 binders on small-molecule microarrays, primary screen, biochemical, small-molecule microarray, 635 nm fluorescence (AID 1088); conditions: small-molecule microarray binding, higher = more signal;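 further: binding of Prmt1 protein to compounds spotted on small-molecule microarray slides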
[12] = yeast growth modulation, basal conditions, primary screen, YJM789 clinical isolate, OD600, 24 h (AID 1089);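 further: growth of clinical yeast isolate S. cerevisiae YJM 789 seeded 1000 cells per well; test concentration not given here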; conditions: S. cerevisiae YJM789 growth, higher = more signal, called active from +8 up or from −8 down
[13] = fission yeast growth modulation, primary screen, strain 972, OD600, 24 h, no modulator (AID 1090);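 further: basal condition with compound alone and no growth modifier present; test concentration not given here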; conditions: S. pombe 972 growth, higher = more signal, called active from +8 up or from −8 down
[14] = S. cerevisiae growth modulation with rapamycin, primary screen, strain BY4716, OD600, 96 h (AID 1091); conditions: higher = more signal, called active from +8 up or from −8 down; further: test concentration not given here
[15] = molecular target: Torsin-1A-interacting protein 2 (Homo sapiens) (UniProt Q8NFQ8); assay: LULL1 binders on small-molecule microarray, primary screen, cell lysate, human LULL1 lysate, 635/667 nm fluorescence (AID 1092); conditions: hLULL1 lysate binding, 635 nm fluorescence, higher = more signal;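 further: probe is lysate of COS7 cells overexpressing human LULL1; score merges per-feature 667 nm fluorescence with signal-to-noise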
[16] = E. coli growth modulation, two-sided OD650, primary screen, E. coli filamentation project, strain DRC41, 24 h (AID 1093); conditions: OD650, 24 h, higher = more signal, called active from +8 up or from −8 down;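 further: MC1000 strain lacking acrAB efflux and sulA so SOS filamentation is blocked; test concentration not given here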
[17] = small-molecule microarray binders of probe aLefty2, primary screen, biochemical, biotinylated probe, 635/667 nm fluorescence (AID 1094); conditions: higher = more signal;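 further: score merges spot fluorescence near 667 nm with spot signal-to-noise ratio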
[18] = test system: Noggin (protein binding on small-molecule microarray); assay: Noggin binders on small-molecule microarray, primary screen, biochemical, 635/667 nm fluorescence (AID 1095); conditions: 635 nm fluorescence, higher = more signal;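 further: score merges 667 nm feature fluorescence with signal to noise over triplicate slides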
[19] = molecular target: Neurogenic locus notch homolog protein 3 (Homo sapiens) (UniProt Q9UM47); assay: NOTCH3 binders on small-molecule microarray, primary screen, biochemical, 635/667 nm fluorescence (AID 1096); conditions: NOTCH3 binding, 635 nm fluorescence, higher = more signal
[20] = small-molecule microarray binders of probe aEGFR, primary screen, biochemical, biotinylated probe, 635/667 nm fluorescence (AID 1097); conditions: higher = more signal;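 further: probe is a biotinylated anti-EGFR antibody binding compounds printed on slides; score combines fluorescence near 667 nm and signal to noise of each spot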

Chain of Torsin-1A-interacting protein 2 (Homo sapiens) (Q8NFQ8 whole entry, looked up): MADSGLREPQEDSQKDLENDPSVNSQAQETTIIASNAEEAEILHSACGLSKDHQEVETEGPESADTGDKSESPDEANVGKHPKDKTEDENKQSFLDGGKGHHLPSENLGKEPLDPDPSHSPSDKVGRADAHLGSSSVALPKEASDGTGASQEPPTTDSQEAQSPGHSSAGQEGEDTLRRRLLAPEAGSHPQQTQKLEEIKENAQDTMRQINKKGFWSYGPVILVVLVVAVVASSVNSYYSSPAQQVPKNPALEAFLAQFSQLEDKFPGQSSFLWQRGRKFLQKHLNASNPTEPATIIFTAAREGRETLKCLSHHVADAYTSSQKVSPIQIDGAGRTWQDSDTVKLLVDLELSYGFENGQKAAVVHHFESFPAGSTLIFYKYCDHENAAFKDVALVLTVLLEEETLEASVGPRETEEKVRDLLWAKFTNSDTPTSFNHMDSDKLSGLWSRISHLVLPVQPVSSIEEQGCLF
Chain of Neurogenic locus notch homolog protein 2 (Homo sapiens) (Q04721 whole entry, looked up, canonical isoform): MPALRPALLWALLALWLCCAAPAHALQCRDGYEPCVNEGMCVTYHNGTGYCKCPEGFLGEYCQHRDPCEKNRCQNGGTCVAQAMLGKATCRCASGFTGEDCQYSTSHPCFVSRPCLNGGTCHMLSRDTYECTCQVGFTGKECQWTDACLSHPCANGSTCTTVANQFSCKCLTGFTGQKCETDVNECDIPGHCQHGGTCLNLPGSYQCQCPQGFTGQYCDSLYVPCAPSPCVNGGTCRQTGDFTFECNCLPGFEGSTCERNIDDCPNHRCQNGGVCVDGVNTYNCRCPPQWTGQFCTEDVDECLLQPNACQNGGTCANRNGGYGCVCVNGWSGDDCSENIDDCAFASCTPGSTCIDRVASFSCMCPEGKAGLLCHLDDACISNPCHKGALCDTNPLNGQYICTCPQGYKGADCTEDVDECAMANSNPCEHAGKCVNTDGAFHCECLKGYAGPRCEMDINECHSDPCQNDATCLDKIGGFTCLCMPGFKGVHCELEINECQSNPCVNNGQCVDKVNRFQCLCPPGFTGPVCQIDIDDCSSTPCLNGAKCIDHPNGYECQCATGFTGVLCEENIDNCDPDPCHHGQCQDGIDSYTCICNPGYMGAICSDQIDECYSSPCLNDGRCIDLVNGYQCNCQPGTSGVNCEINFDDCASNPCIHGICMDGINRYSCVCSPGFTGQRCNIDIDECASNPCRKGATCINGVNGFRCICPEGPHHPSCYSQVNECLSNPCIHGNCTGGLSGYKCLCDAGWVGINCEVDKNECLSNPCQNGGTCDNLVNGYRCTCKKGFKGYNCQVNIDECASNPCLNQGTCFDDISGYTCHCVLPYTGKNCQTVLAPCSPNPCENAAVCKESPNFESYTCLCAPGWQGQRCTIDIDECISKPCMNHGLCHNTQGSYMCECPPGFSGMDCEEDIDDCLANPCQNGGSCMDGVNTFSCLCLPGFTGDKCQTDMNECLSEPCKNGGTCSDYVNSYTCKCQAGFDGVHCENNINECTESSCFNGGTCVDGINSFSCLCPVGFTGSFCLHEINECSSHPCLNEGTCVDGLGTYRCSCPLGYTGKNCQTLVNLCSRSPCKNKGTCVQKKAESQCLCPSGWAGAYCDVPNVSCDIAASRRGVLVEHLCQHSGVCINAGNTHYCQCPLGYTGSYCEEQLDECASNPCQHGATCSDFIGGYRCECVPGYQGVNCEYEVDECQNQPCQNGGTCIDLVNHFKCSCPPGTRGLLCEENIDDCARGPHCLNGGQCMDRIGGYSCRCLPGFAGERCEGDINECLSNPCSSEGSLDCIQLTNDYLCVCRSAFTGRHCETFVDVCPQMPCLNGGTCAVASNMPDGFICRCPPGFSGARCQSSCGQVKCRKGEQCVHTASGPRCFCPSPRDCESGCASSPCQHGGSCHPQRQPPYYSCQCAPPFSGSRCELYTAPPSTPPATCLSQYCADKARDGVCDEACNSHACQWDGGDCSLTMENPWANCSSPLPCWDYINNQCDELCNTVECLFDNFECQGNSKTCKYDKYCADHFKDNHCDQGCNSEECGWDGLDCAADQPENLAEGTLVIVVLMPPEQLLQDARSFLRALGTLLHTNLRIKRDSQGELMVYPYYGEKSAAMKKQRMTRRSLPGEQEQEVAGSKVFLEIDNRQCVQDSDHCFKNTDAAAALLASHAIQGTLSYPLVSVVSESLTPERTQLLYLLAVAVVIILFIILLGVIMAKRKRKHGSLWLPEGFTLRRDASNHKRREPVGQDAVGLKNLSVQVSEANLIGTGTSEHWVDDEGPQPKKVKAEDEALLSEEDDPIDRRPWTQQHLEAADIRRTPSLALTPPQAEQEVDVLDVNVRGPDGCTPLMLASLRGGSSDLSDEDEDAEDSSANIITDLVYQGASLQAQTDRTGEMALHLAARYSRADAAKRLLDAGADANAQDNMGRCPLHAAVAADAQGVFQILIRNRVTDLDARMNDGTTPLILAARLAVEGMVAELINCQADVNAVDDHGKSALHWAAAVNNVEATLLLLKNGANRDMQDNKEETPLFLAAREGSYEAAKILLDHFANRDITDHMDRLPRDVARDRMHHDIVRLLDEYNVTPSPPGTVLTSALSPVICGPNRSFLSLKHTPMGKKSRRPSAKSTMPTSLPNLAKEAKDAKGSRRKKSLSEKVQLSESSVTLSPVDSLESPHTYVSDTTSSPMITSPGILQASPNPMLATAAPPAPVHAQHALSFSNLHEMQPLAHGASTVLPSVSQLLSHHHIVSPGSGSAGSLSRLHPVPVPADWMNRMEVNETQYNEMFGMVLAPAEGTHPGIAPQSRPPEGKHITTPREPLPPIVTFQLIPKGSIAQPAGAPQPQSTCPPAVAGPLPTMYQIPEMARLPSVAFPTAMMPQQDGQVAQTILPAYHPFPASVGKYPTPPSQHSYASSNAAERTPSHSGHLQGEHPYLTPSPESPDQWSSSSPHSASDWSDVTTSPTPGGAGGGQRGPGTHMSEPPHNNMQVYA
Chain of Pro-neuregulin-1, membrane-bound isoform (Homo sapiens) (Q02297 whole entry, looked up, the tested form may be a part, canonical isoform): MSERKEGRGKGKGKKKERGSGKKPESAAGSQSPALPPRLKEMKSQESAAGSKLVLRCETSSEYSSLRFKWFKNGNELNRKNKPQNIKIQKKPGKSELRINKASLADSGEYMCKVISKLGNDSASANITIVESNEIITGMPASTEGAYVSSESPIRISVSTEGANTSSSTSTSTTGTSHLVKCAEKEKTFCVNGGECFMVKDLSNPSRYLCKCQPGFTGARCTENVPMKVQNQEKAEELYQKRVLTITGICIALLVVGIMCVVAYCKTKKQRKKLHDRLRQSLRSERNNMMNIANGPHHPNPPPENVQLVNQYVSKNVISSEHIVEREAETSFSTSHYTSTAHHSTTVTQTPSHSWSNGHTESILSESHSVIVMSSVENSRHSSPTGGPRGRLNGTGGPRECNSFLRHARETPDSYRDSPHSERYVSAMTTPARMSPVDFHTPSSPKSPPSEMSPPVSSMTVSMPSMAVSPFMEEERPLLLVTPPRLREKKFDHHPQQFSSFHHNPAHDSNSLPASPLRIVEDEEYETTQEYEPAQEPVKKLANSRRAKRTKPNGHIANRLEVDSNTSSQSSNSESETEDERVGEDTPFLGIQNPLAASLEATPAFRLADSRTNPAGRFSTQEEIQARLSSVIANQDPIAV

SMILES | composite z-score [1] | composite z-score [2] | composite z-score [3] | composite z-score [4] | composite z-score [5] | composite z-score [6] | composite z-score [7] | z-score [8] | composite z-score [9] | composite z-score [10] | composite z-score [11] | z-score [12] | z-score [13] | z-score [14] | composite z-score [15] | z-score [16] | composite z-score [17] | composite z-score [18] | composite z-score [19] | composite z-score [20]
[N-]=[N+]=Nc1ccccc1C[C@]1(C(=O)O)COC(c2ccc(OCCCO)cc2)=N1 | 0.326 | -1.1 | -0.11 | 0.518 | 0.194 | 0.614 | 1.19 | 5.78 (inactive) | 0.205 | 0.419 | -0.767 | -0.458 (inactive) | -0.88 (inactive) | 0.559 (inactive) | 1.66 | -0.408 (inactive) | -0.195 | -0.476 | -0.609 | -0.0079
C=CCC(OC(C)=O)[C@@H]1[C@@H](N(Cc2ccc(-c3cccc(C(F)(F)F)c3)o2)C(=O)c2ccc(-c3ccccc3)cc2)c2cc(OCCCO)ccc2N1C(=O)Cc1ccc2ccccc2c1 (stereo not given in full) | -0.414 | -0.732 | -0.0454 | -0.342 | -0.753 | -0.337 | -0.0291 | -0.0069 (inactive) | 1.09 | 0.0156 | -0.457 | 0.955 (inactive) | 0.863 (inactive) | 1.09 (inactive) | 0.512 | -0.898 (inactive) | -0.0928 | -0.214 | -0.3 | -0.235
COc1ccc([Si](C)(C)[C@@H]2[C@@H](CCO)O[C@]3(C(=O)N(Cc4ccccc4)c4ccc(N5CCOC5=O)cc43)[C@H]2C)cc1 | -0.142 | 0.682 | -0.0346 | 0.65 | 0.545 | 0.69 | 0.951 | -4.48 (inactive) | 0.152 | -0.226 | 1.51 | 2.55 (inactive) | -0.522 (inactive) | 17.5 (active) | 1.78 | 1.44 (inactive) | -0.0722 | 0.446 | 0.693 | -0.14
CCCCCC1=C2CNC(C)(C(=O)OC)C=C2C(C)C1=O (stereo not given) | 0.59 | -0.414 | -0.0676 | 0.0477 | 0.363 | 1.07 | 0.972 | 1.78 (inactive) | 0.0861 | 0.376 | -0.998 | 0.511 (inactive) | 1.7 (inactive) | 1.48 (inactive) | 1.14 | -0.67 (inactive) | 0.118 | -0.947 | -0.426 | -0.0581
COc1ccc(CCNC(=O)[C@@H]2c3ccccc3C(=O)N(C3CCCCC3)[C@H]2c2ccc(CO)cc2)cc1 | 0.0003 | 1.3 | 0.104 | 0.329 | 0.785 | 1.05 | 1.24 | -0.335 (inactive) | 0.246 | -0.0645 | 0.399 | -0.395 (inactive) | -0.838 (inactive) | 0.584 (inactive) | 3.07 | -1.14 (inactive) | -0.0671 | -0.282 | 0.366 | -0.0972
C#CCN([C@@H](Cc1ccccc1)C(=O)OC)[C@@H](/C=C/C1CC1)[C@H](O)Cc1ccccc1 | 1.2 | 0.0218 | -0.114 | -0.181 | -0.875 | -0.445 | -0.351 | -4.13 (inactive) | -0.283 | -0.169 | -0.59 | -0.464 (inactive) | -1.22 (inactive) | -0.0898 (inactive) | 0.209 | -0.807 (inactive) | -0.0051 | 0.0503 | -0.525 | -0.307
CC[C@@H]1C=C(C(=O)O)[C@H](c2ccccc2)N1S(=O)(=O)c1ccc(C)cc1 | 0.262 | 0.577 | 0.0663 | 0.829 | 1.53 | 1.19 | 1.38 | -1.24 (inactive) | 0.635 | -0.0296 | 0.598 | -1.14 (inactive) | 0.231 (inactive) | -0.12 (inactive) | 2.87 | -0.749 (inactive) | 0.262 | 0.103 | 0.981 | 0.0638
CCCN1C(=O)[C@@]2(Cc3ccccc31)N=C(c1ccc(OCCCO)cc1)O[C@H]2c1ccccc1 | 0.654 | 0.27 | -0.0909 | 0.181 | 0.697 | 1.55 | 1.21 | -1.35 (inactive) | 0.193 | -0.0852 | 1.46 | -0.306 (inactive) | -7.39 (inactive) | 0.99 (inactive) | 2.58 | -0.0139 (inactive) | 0.235 | 0.643 | 0.355 | 0.0192
CO[C@H]1O[C@H](CO)[C@@H](OC(=O)Nc2ccc3c(c2)OCO3)[C@H](OC(=O)Nc2ccc3c(c2)OCO3)[C@@H]1OC(=O)Nc1ccc2c(c1)OCO2 | -0.202 | 0.584 | 0.256 | 1.21 | 1.26 | 1.78 | 1.2 | 2.2 (inactive) | 0.338 | 0.0818 | 1.54 | 1.15 (inactive) | 1.37 (inactive) | 5.69 (inactive) | 3.44 | 0.508 (inactive) | 0.0909 | 0.643 | 1.03 | -0.039
COC(=O)[C@@]1(Cc2ccc(OC)cc2)[C@H]2c3cc(C(=O)N(C)C)n(Cc4ccc(OC(F)(F)F)cc4)c3C[C@H]2CN1C(=O)c1ccccc1 | 0.363 | -0.468 | -0.121 | -0.0332 | 1.58 | 1.39 | 1.44 | 2.88 (inactive) | 0.575 | 0.276 | -0.708 | 0.461 (inactive) | 1.08 (inactive) | 0.649 (inactive) | 3.39 | -1.08 (inactive) | 0.106 | -0.588 | -0.354 | 0.0139
